Shown are actives, neighbours in structure and some others; about 1.2% of the full set was active somewhere.
ABHD5-PLIN5 inh – ABHD5-PLIN5 protein interaction inhibition; hit rate 0.78% among 360,000; Split G. princeps luciferase complementation, luminescence, 4 h; inhibition, % at 4 µM; AID 602281;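 active means inhibition above the mean inhibition across every tested compound plus 3 SD, cut at about 22% in these data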;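 further: 0% = DMSO only wells and the 100% control is not disclosed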
TLR9-MyD88 inh – blocks human TLR9 binding to MyD88; Q9NR96+Q99836; CHO BLA complementation TLR9-MyD88, CCF4 FRET ratio; inhibition, % at 4.98 µM; hit rate 0.21% among 340,000; AID 504734;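 active means inhibition above the mean over all tested compounds plus 3 SD, cut at about 21% in these data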;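 further: 0% = DMSO only wells and 100% = clavulanate BLA inhibitor control wells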
Target sequence (Q99836 whole entry, looked up): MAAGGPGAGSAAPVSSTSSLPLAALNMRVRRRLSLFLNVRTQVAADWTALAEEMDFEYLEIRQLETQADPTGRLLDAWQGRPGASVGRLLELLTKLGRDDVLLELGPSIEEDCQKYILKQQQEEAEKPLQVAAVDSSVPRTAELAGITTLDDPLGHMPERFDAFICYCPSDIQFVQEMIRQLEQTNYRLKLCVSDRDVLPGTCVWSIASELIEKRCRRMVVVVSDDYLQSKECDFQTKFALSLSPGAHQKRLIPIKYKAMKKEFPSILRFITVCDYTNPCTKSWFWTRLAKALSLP
Target sequence (Q9NR96 whole entry, looked up): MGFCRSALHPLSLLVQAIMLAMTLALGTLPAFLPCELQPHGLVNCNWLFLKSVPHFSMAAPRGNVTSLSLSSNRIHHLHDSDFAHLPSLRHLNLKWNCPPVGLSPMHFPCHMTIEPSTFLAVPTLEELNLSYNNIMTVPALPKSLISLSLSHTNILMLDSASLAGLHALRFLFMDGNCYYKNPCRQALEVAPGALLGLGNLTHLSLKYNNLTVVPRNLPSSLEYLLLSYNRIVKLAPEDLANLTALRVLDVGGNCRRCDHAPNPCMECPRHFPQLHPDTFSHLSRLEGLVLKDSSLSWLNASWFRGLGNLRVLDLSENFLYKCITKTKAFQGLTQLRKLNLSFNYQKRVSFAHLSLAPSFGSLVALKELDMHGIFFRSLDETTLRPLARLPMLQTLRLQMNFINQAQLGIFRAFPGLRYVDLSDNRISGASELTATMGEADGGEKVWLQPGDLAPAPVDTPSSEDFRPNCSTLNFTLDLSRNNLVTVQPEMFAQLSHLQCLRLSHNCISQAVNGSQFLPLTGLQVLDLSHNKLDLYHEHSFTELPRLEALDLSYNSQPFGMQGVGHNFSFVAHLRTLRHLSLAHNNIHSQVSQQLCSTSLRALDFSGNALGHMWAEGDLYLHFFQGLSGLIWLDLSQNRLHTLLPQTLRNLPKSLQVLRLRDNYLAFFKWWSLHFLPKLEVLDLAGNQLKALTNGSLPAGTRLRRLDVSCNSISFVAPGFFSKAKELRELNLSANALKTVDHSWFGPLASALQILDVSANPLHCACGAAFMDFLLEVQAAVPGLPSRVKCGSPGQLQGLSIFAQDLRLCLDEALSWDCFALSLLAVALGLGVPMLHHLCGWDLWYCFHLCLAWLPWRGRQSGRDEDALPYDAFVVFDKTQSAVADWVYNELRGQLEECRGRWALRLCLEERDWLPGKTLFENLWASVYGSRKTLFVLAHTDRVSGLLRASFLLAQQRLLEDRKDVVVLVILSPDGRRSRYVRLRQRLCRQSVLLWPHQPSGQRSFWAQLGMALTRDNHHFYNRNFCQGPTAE
TLR4-MyD88 BLA – inhibitors of human TLR4-MyD88 binding; inhibition, % at 8.4 µM; AID 861; HeLa CL3-4 TLR4/MyD88 BLA complementation, FRET ratio; O00206+Q99836; hit rate 0.18% among 200,000; in the data active means inhibition above about 25%;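 further: 0% = vehicle and 100% = reference inhibitor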
NOD2 RIPK2 PPI – inhibitors of human NOD2-RIPK2 interaction; CHO BLA complementation NOD2-RIPK2, CCF4 ratio; inhibition, % at 4.98 µM; hit rate 0.38% among 360,000; AID 624267; in the data active means inhibition above about 21%;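 further: 0% = vehicle only and 100% = reference blocker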
NOD2-RIPK2 conf – NOD2-RIPK2 interaction inhibition confirmed. AID 624370. hit rate 70% among 1,200. CHO cells, NOD2-RIPK2 BLA complementation, CCF4 FRET. inhibition, % at 4.98 µM. shares compounds with NOD2 RIPK2 PPI;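 active means mean inhibition across replicates above a set limit taken from the earlier primary screen, cut at about 21% in these data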;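 further: 0% = DMSO-only wells and the high end = clavulanate BLA-blocked wells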
BLA counter – NOD2-RIPK2 counterscreen BLA reporter activity | inhibition, % at 4.98 µM | shares compounds with NOD2 RIPK2 PPI | CHO BLA reporter, CCF4 FRET ratio | hit rate 57% among 1,200 | AID 624371;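 active means mean inhibition above the low-control mean inhibition plus three low-control SD, cut at about 11% in these data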;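 further: 0% = DMSO only wells and 100% = clavulanate high control wells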
An asterisk follows results filed as active; / = no result shown.

SMILES | ABHD5-PLIN5 inh | TLR9-MyD88 inh | TLR4-MyD88 BLA | NOD2 RIPK2 PPI | NOD2-RIPK2 conf | BLA counter
N#CC(=C1C=CC(=NO)C(Cl)=C1)c1ccc(Cl)cc1 | -10.7 | 8.4 | / | 42.2* | 26.2* | 22.6*
Nc1nnnn1/N=C/c1ccccc1Cl | -7.2 | -6.3 | / | 5.1 | / | /
CC(=O)Oc1c(-c2ccco2)oc2ccccc2c1=O | -7.3 | 20.0 | 7.6 | 27.5* | 31.4* | 30.2*
CCCCCCCCCc1nc2sc3c(c2c(=O)n1NC(=O)c1ccc([N+](=O)[O-])cc1)CC(C)(C)OC3 | -5.9 | -4.2 | -18.7 | 32.2* | -1.1 | 0.8
COc1ccc(C(C)=O)cc1CSc1nc2ccccc2c(=O)n1-c1ccccc1C | 2.5 | -3.1 | 11.0 | 24.0* | -1.6 | -2.5
CC(=O)OCCn1c(C)[n+](CCOC(C)=O)c2cc(Cl)c(Cl)cc21 | -1.8 | 3.2 | -3.9 | -7.6 | / | /
CN(CC(=O)Nc1ccccc1Cl)C(=O)COC(=O)c1nc(Cl)c(Cl)c(Cl)c1Cl | 1.1 | 15.3 | / | 23.9* | 28.1* | 9.3
O=C(NC1CCCCC1)C(C1CC1)n1c(=O)c(-c2cc3ccccc3[nH]2)nc2ccccc21 (stereo not drawn) | -9.3 | / | / | 44.0* | 38.3* | 63.7*
O=C(Nc1ccc2c(c1)OCCO2)C(c1ccc(C(F)(F)F)cc1)n1c(=O)c(-c2cc3ccccc3[nH]2)nc2ccccc21 (stereo not drawn) | -16.8 | / | / | 47.9* | 44.2* | 65.5*
Cc1ccccc1NN=Nc1nc2c([nH]1)c(=O)n(C)c(=O)n2C | 0.2 | -12.3 | 5.8 | 4.7 | / | /
O=C(/C=C/c1cn(CC(O)CN2CCCCC2)c2ccccc12)c1ccccc1 (stereo not drawn) | 7.0 | 6.0 | / | 11.8 | / | /
COc1ccc(-c2cc(-c3cccs3)nc3sc(C#N)c(N)c23)cc1 | 2.6 | 13.4 | 17.1 | 44.7* | 51.4* | 68.6*
O=C(OCc1ccccc1)N1CCN(C(c2ccnc3ccccc23)c2nnnn2-c2ccc3c(c2)OCCO3)CC1 (stereo not drawn) | 5.3 | / | / | 4.6 | / | /
CCOC(=O)N1CCN(C(=O)C2CCC(=O)N(Cc3ccccc3OC)C2)CC1 (stereo not drawn) | 8.4 | -11.8 | / | 1.0 | / | /
COc1cccc(OC)c1C(=O)NC(=S)Nc1ccc2oc(-c3ccncc3)nc2c1 | -9.7 | -21.0 | -1.7 | 63.9* | -10.2 | -1.9
CCOc1ccc2nc(NC(=O)c3ccco3)sc2c1 | 0.0 | -6.1 | / | -2.4 | / | /
COc1ccc(C(=O)Cn2c(C)nc([N+](=O)[O-])c2Br)cc1 | 12.7 | 11.2 | / | -1.0 | / | /
Cc1ccc(-n2c(C)cc(/C=C3\SC(=O)NC3=O)c2C)cc1 | -7.0 | 5.8 | / | 4.2 | / | /
CC(C)(C)NC(=O)C(c1ccc(C#N)cc1)n1c(=O)c(-c2cc3ccccc3[nH]2)nc2ccccc21 (stereo not drawn) | -10.9 | / | / | 53.7* | 51.2* | 69.7*
N#Cc1sc2nc(C3CC3)cc(-c3ccc(Cl)cc3)c2c1N | -2.1 | 14.3 | 12.6 | 27.9* | 19.1 | 25.0*
CC(=O)Nc1ccc(NC(=O)C2CCN(S(C)(=O)=O)CC2)cc1 | 6.4 | -14.1 | / | 5.0 | / | /
FC(F)(F)c1ccccc1-c1ccc2nncn2c1 | 1.6 | / | / | 23.1* | -5.8 | 0.5
COc1ccc(-c2cc(-c3nc4ccccn4c3NCc3ccccc3)ccc2OC)cc1 | 0.3 | -4.6 | / | 29.1* | 20.9 | 5.8
CC(C)(C)NC(=O)C(c1cccc2ccccc12)n1c(=O)c(-c2cc3ccccc3[nH]2)nc2ccccc21 (stereo not drawn) | -7.1 | / | / | 39.6* | 33.6* | 61.5*
NNc1nc2ccc(F)cc2s1 | -3.4 | 6.7 | -6.5 | 29.9* | -4.6 | -4.0
SMILES | ABHD5-PLIN5 inh | TLR9-MyD88 inh | TLR4-MyD88 BLA | NOD2 RIPK2 PPI | NOD2-RIPK2 conf | BLA counter
N#Cc1ccc(-c2c(-c3ccccc3)ncc3cc(F)ccc23)cc1 | 1.2 | -5.4 | / | -5.3 | / | /
CCC(=O)Nc1nc2n(n1)C(c1ccc(OC)cc1)C=C(c1ccccc1)N2 (stereo not drawn) | / | / | 14.4 | / | / | /
CCCS(=O)(=O)NC(=O)C1(C)CCN(C(=O)c2cc(C)nn2C(C)(C)C)C1 (stereo not drawn) | -5.3 | / | / | 13.5 | / | /
O=C(Nc1ccc2ccccc2c1)C(c1ccc(C(F)(F)F)cc1)n1c(=O)c(-c2cc3ccccc3[nH]2)nc2ccccc21 (stereo not drawn) | -15.8 | / | / | 46.4* | 39.8* | 64.7*
CC(=O)OCC1OC(n2cc(F)c(=O)[nH]c2=O)C(OC(C)=O)C1OC(C)=O (stereo not drawn) | 0.1 | -4.8 | / | -3.0 | / | /
COc1ccc(CN2C[C@H](Cc3ccccc3)[C@@H](CC(=O)Nc3ccccc3)C2=O)cc1 | / | -3.4 | / | / | / | /
COc1ccc2ccccc2c1-c1sc(Nc2ccccc2)n[n+]1-c1ccc(F)cc1 | 5.0 | 8.2 | / | 31.7* | 19.6 | 2.8
Cc1ccc2c(c1)Sc1ccccc1CC2=O | -8.3 | 1.6 | -4.0 | 5.4 | / | /
O=C(c1cccc(S(=O)(=O)N2CCN(c3ccc(F)cc3)CC2)c1)N1CCN(c2ccccc2O)CC1 | 2.7 | -3.4 | / | 1.9 | / | /
Cc1ccccc1CN(C)CCS(=O)(=O)c1cc(Cl)ccc1Cl | 22.6* | -8.2 | / | 27.9* | -2.2 | -3.8
COc1cccc(CNC(=O)Cn2ccc3cc(S(=O)(=O)N4CCCC4)ccc32)c1 | -9.2 | -17.0 | / | -2.0 | / | /
COc1ccc(OCC(=O)N2CCc3c([nH]c4ccccc34)C2c2ccccn2)cc1 (stereo not drawn) | 2.1 | 3.1 | -5.8 | -4.6 | / | /
Fc1ccc(-[n+]2nc(Nc3ccccc3)sc2-c2c(Cl)cccc2Cl)cc1 | -1.6 | 18.1 | / | 52.7* | 42.1* | 15.8*
CC(C)CC(N)c1csc(Nc2ccccn2)n1 (stereo not drawn) | 2.5 | / | / | 3.5 | / | /
Cn1cnc([N+](=O)[O-])c1S(=O)(=O)Nc1ccccc1 | 21.1 | 5.3 | / | -3.5 | / | /
O=C(Nc1ccc2c(c1)OCCO2)C(c1ccccc1F)n1c(=O)c(-c2cc3ccccc3[nH]2)nc2ccccc21 (stereo not drawn) | -5.0 | / | / | 48.7* | 45.1* | 67.5*
Cc1ccc(CNC(=O)Nc2ccc3c(c2)N(C)C(=O)CS3)cc1 | -10.7 | 0.1 | 3.9 | 27.2* | -2.6 | -4.2
Cc1ccc(NC(=O)C(OC(=O)c2ccc(O)cc2)c2ccccc2)cc1Cl (stereo not drawn) | -6.9 | -6.0 | -15.3 | 34.9* | -9.9 | -3.1
C=C(C)Cn1c2ccc(NC(=O)NCCc3ccccc3)cc2c(=O)n1C | -2.4 | / | / | -5.8 | / | /
CC(C)[C@H](N)C(=O)N1CCC(C(=O)N[C@@H](Cc2ccccc2)C(=O)NCc2ccc(F)cc2)CC1 | 2.1 | -7.0 | / | -5.6 | / | /
O=C(/C=C/c1cccnc1)c1ccccc1O | 12.9 | 4.0 | / | -3.7 | / | /
CC(C)(C)NC(=O)C(c1ccc(C(F)(F)F)cc1)n1c(=O)c(-c2cc3ccccc3[nH]2)nc2ccccc21 (stereo not drawn) | -25.4 | / | / | 45.4* | 41.4* | 66.0*
Cc1cccc(C)c1NC(=O)C(c1ccc(-c2ccccc2)cc1)n1c(=O)c(-c2cc3ccccc3[nH]2)nc2ccccc21 (stereo not drawn) | -2.7 | / | / | 42.5* | 39.2* | 65.8*
CC(C)Oc1ccc(CNC(=O)Cn2ccc3cc(S(=O)(=O)N4CCCC4)ccc32)cc1 | -4.0 | 2.5 | / | 26.6* | -3.8 | -0.6
O=C(C[n+]1cccc(CNC(=O)c2ccc(OC(F)F)cc2)c1)Nc1ccc(F)cc1 | 10.9 | 7.2 | -6.3 | 2.5 | / | /
